Experimental data as given in publication PMC5515408, “Sequence-specific DNA binding by MYC/MAX to low-affinity non-E-box motifs”.
The full ranking holds about 5,000 sequences; the median of “log2 normalized fluorescence” is about 0.089, and the highest 2% start at about 0.81. Shown is part of a subset that was picked to be rich in the highest values.

Target: MYC (p64);MAX (p21), in MYC:MAX (human;human, UniProt P01106-1;P61244-2 1-439;1-151, |)
Test: protein-binding microarray (anti-MAX antibody); PBM: 15 mM Tris-HCl pH 7.5, 100 mM KCl, 0.075% NP40, 7.5 mM beta-mercaptoethanol, 375 ng/ul BSA, 8 ng/ul poly(dA-dT):(dA-dT), 550 ng complex, 60 min, room tempe; high values mean tight binding
Conditions: protein: recombinant;recombinant; tags: 6xHis;6xHis; copies: 1;1; label: 3' end of printed strand (linker) attached to glass slide; dsDNA, one strand shown
Summary of the method: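 Binding, given as log2 normalized fluorescence, was measured on a custom Agilent glass array. The array bore ~5000 unique 12-nt sequences spotted in triplicate and converted to double strands by primer extension. It was incubated with 550 ng of human His-tagged MYC:MAX or MAX:MAX dimers from E. coli for 60 min at room temperature in Tris-KCl buffer, pH 7.5, with NP40, BSA and poly(dA-dT) competitor, and bound protein was detected with anti-MAX and secondary antibodies and scanned at 543 nm.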

MYC (p64);MAX (p21), in MYC:MAX, sequence (P01106 16-454, chain 1 of 2): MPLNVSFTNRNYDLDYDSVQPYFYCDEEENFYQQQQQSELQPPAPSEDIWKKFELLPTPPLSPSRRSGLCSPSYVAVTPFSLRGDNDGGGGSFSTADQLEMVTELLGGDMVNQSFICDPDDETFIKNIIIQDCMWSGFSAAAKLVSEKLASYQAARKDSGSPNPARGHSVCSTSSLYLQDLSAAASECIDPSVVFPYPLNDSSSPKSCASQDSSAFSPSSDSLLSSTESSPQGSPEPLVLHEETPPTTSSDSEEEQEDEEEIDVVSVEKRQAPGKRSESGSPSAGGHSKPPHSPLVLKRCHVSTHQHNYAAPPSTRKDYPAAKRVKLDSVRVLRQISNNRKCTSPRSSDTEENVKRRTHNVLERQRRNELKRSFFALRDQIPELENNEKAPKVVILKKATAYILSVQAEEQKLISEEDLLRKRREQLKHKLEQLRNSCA
MYC (p64);MAX (p21), in MYC:MAX, sequence (P61244 other isoform, or with tags, fused parts or gaps |, chain 2 of 2): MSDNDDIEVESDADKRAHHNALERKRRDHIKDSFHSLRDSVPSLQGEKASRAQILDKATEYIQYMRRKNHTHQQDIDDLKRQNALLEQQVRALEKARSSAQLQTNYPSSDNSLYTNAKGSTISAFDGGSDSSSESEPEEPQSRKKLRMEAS

Sequence	binding signal
CCGGCTGACACGTGACCTTAATAGCTAAGATTACTATATCGACG	0.633 log2 normalized fluorescence
CCGGCTCACACGTCGTATTAATAGCTAAGATTACTATATCGACG	0.506 log2 normalized fluorescence
CCGGCTGAACGAAAGTATTAATAGCTAAGATTACTATATCGACG	0.0903 log2 normalized fluorescence
CCGGCCGACACGTGATATTAATAGCTAAGATTACTATATCGACG	0.927 log2 normalized fluorescence
CCGGCGTACACGTGGTATTAATAGCTAAGATTACTATATCGACG	0.671 log2 normalized fluorescence
CCGGCTGACACGATATATTAATAGCTAAGATTACTATATCGACG	0.408 log2 normalized fluorescence
CCGGCTTAGACGTGGTATTAATAGCTAAGATTACTATATCGACG	0.235 log2 normalized fluorescence
CCGGCTGGCACGTGGTTTTAATAGCTAAGATTACTATATCGACG	0.67 log2 normalized fluorescence
CCGGCTGACACGTGCGCTTAATAGCTAAGATTACTATATCGACG	0.633 log2 normalized fluorescence
CCGGCCGCCACGTGGTCTTAATAGCTAAGATTACTATATCGACG	0.884 log2 normalized fluorescence
CCGGCACCCACGTGGTATTAATAGCTAAGATTACTATATCGACG	0.845 log2 normalized fluorescence
CCGGCTCATACGTGGTATTAATAGCTAAGATTACTATATCGACG	0.558 log2 normalized fluorescence
CCGGCTGATGGCCTGTATTAATAGCTAAGATTACTATATCGACG	0.18 log2 normalized fluorescence
CCGGCTGAGTGTTAGTATTAATAGCTAAGATTACTATATCGACG	0.177 log2 normalized fluorescence
CCGGCTGACACGTGCACTTAATAGCTAAGATTACTATATCGACG	0.88 log2 normalized fluorescence
CCGGCTATAACGTGGTATTAATAGCTAAGATTACTATATCGACG	0.627 log2 normalized fluorescence
CCGGCTGATACGTGGTCTTAATAGCTAAGATTACTATATCGACG	0.408 log2 normalized fluorescence
CCGGCTGAATTACCGTATTAATAGCTAAGATTACTATATCGACG	0.041 log2 normalized fluorescence
CCGGCTCCCACGTGGTATTAATAGCTAAGATTACTATATCGACG	0.763 log2 normalized fluorescence
CCGGCTGAAACTGAGTATTAATAGCTAAGATTACTATATCGACG	0.00205 log2 normalized fluorescence
CCGGCGCAAACGTGGTATTAATAGCTAAGATTACTATATCGACG	0.579 log2 normalized fluorescence
CCGGCTGACAGTTGGTATTAATAGCTAAGATTACTATATCGACG	0.112 log2 normalized fluorescence

Sequence	binding signal
CCGGCTGAGGGGAGGTATTAATAGCTAAGATTACTATATCGACG	0.438 log2 normalized fluorescence
CCGGCAGAGAACGATGTTTAATAGCTAAGATTACTATATCGACG	0.248 log2 normalized fluorescence
CCGGCTGACGATCAGTATTAATAGCTAAGATTACTATATCGACG	-0.0317 log2 normalized fluorescence
CCGGCTGACACGTGCGATTAATAGCTAAGATTACTATATCGACG	0.786 log2 normalized fluorescence
CCGGCGGACACGAGGTATTAATAGCTAAGATTACTATATCGACG	0.562 log2 normalized fluorescence
CCGGCTGGCACGTGGTATTAATAGCTAAGATTACTATATCGACG	0.809 log2 normalized fluorescence
CCGGCTTACACGTGGAATTAATAGCTAAGATTACTATATCGACG	0.667 log2 normalized fluorescence
CCGGCTGAAAGAATGTATTAATAGCTAAGATTACTATATCGACG	0.0901 log2 normalized fluorescence
CCGGCTGAATCTTGGTATTAATAGCTAAGATTACTATATCGACG	-0.0321 log2 normalized fluorescence
CCGGCTAACACGTGATATTAATAGCTAAGATTACTATATCGACG	0.646 log2 normalized fluorescence
CCGGCTGACACATGGTTTTAATAGCTAAGATTACTATATCGACG	0.817 log2 normalized fluorescence
CCGGCGTATACGTGGTATTAATAGCTAAGATTACTATATCGACG	0.202 log2 normalized fluorescence
CCGGCTGAGCCATCGTATTAATAGCTAAGATTACTATATCGACG	0.0938 log2 normalized fluorescence
CCGGCTGAACACGTGTATTAATAGCTAAGATTACTATATCGACG	0.823 log2 normalized fluorescence
CCGGCTGCCATGTGGGATTAATAGCTAAGATTACTATATCGACG	0.899 log2 normalized fluorescence
CCGGCTGACACGTGCCATTAATAGCTAAGATTACTATATCGACG	1 log2 normalized fluorescence
CCGGCTAAGACGTGGTATTAATAGCTAAGATTACTATATCGACG	0.411 log2 normalized fluorescence
CCGGCTGAAAAAGGGTATTAATAGCTAAGATTACTATATCGACG	-0.0246 log2 normalized fluorescence
CCGGCTGATGAGGTGTATTAATAGCTAAGATTACTATATCGACG	-0.000883 log2 normalized fluorescence
CCGGCTGAACGTGAGTATTAATAGCTAAGATTACTATATCGACG	0.437 log2 normalized fluorescence
CCGGCTGAGTGAGTGTATTAATAGCTAAGATTACTATATCGACG	0.08 log2 normalized fluorescence
CCGGCCCACACGTGGTGTTAATAGCTAAGATTACTATATCGACG	0.705 log2 normalized fluorescence

Sequence	binding signal
CCGGCTGACACGTGGGCTTAATAGCTAAGATTACTATATCGACG	0.74 log2 normalized fluorescence
CCGGCCAACACGTTGTATTAATAGCTAAGATTACTATATCGACG	0.669 log2 normalized fluorescence
CCGGCTGAGCAACTGTATTAATAGCTAAGATTACTATATCGACG	0.128 log2 normalized fluorescence
CCGGCTGATGAGCAGTATTAATAGCTAAGATTACTATATCGACG	-0.0208 log2 normalized fluorescence
CCGGCTGAATTCCCGTATTAATAGCTAAGATTACTATATCGACG	0.003 log2 normalized fluorescence
CCGGCTGATACAGTGTATTAATAGCTAAGATTACTATATCGACG	0.0568 log2 normalized fluorescence
CCGGCTAGCACGTGGCATTAATAGCTAAGATTACTATATCGACG	0.803 log2 normalized fluorescence
CCGGCTGACCCTTGATATTAATAGCTAAGATTACTATATCGACG	0.0562 log2 normalized fluorescence
CCGGCTTACACGTGTTATTAATAGCTAAGATTACTATATCGACG	1.05 log2 normalized fluorescence
CCGGCTGTCACGTGCTATTAATAGCTAAGATTACTATATCGACG	0.591 log2 normalized fluorescence
CCGGCTGAGATGCTGTATTAATAGCTAAGATTACTATATCGACG	-0.0512 log2 normalized fluorescence
CCGGCAGACACGTGGTCTTAATAGCTAAGATTACTATATCGACG	0.904 log2 normalized fluorescence
CCGGCTGAGAGGCCGTATTAATAGCTAAGATTACTATATCGACG	0.0066 log2 normalized fluorescence
CCGGCCCACACGTGGTATTAATAGCTAAGATTACTATATCGACG	0.945 log2 normalized fluorescence
CCGGCTTACACGTGGGATTAATAGCTAAGATTACTATATCGACG	0.81 log2 normalized fluorescence
CCGGCTGACGCGTGATATTAATAGCTAAGATTACTATATCGACG	0.675 log2 normalized fluorescence
CCGGCTGACACGTGTAATTAATAGCTAAGATTACTATATCGACG	0.708 log2 normalized fluorescence
CCGGCTGACCAAAGGTATTAATAGCTAAGATTACTATATCGACG	0.0357 log2 normalized fluorescence
CCGGCTGACACGTCTTATTAATAGCTAAGATTACTATATCGACG	0.308 log2 normalized fluorescence
CCGGCTACTATGCCATGTTAATAGCTAAGATTACTATATCGACG	0.159 log2 normalized fluorescence
CCGGCAAGCACGTGGTATTAATAGCTAAGATTACTATATCGACG	0.835 log2 normalized fluorescence
CCGGCTTACACGTGGTGTTAATAGCTAAGATTACTATATCGACG	0.827 log2 normalized fluorescence

Sequence	binding signal
CCGGCTGACGCTTTGTATTAATAGCTAAGATTACTATATCGACG	0.148 log2 normalized fluorescence
CCGGCTGAAGTTGTGTATTAATAGCTAAGATTACTATATCGACG	0.0113 log2 normalized fluorescence
CCGGCTGACACGTGTGCTTAATAGCTAAGATTACTATATCGACG	0.818 log2 normalized fluorescence
CCGGCTGAATCAGAGTATTAATAGCTAAGATTACTATATCGACG	0.0753 log2 normalized fluorescence
CCGGCTGAGGCGAAGTATTAATAGCTAAGATTACTATATCGACG	0.0114 log2 normalized fluorescence
CCGGCATTCACGTGGTATTAATAGCTAAGATTACTATATCGACG	0.958 log2 normalized fluorescence
CCGGCTGCATCGTGGTATTAATAGCTAAGATTACTATATCGACG	0.636 log2 normalized fluorescence
CCGGCTTAAACGTGTTATTAATAGCTAAGATTACTATATCGACG	0.426 log2 normalized fluorescence
CCGGCCGACACGGCGTATTAATAGCTAAGATTACTATATCGACG	0.161 log2 normalized fluorescence
CCGGCTGAAGGCGTGTATTAATAGCTAAGATTACTATATCGACG	0.409 log2 normalized fluorescence
CCGGCTGAGGGACGGTATTAATAGCTAAGATTACTATATCGACG	0.0602 log2 normalized fluorescence
CCGGCTGACACGAGATATTAATAGCTAAGATTACTATATCGACG	0.491 log2 normalized fluorescence
CCGGCTGAGTGACAGTATTAATAGCTAAGATTACTATATCGACG	0.00932 log2 normalized fluorescence
CCGGCCGACACGTGCTATTAATAGCTAAGATTACTATATCGACG	0.722 log2 normalized fluorescence
CCGGCTGACACGTAGAGTTAATAGCTAAGATTACTATATCGACG	0.293 log2 normalized fluorescence
CCGGCTGAACATACGTATTAATAGCTAAGATTACTATATCGACG	0.202 log2 normalized fluorescence
CCGGCGCCCACGTGGTATTAATAGCTAAGATTACTATATCGACG	0.862 log2 normalized fluorescence
CCGGCTGACGTTTGGTATTAATAGCTAAGATTACTATATCGACG	0.243 log2 normalized fluorescence
CCGGCAGACACGCGATATTAATAGCTAAGATTACTATATCGACG	0.437 log2 normalized fluorescence
CCGGCTGAAGAGGGGTATTAATAGCTAAGATTACTATATCGACG	0.288 log2 normalized fluorescence
CCGGCTGAGTTCCCGTATTAATAGCTAAGATTACTATATCGACG	0.0824 log2 normalized fluorescence
CCGGCTACTACGTGGTATTAATAGCTAAGATTACTATATCGACG	0.34 log2 normalized fluorescence

Sequence	binding signal
CCGGCCGACAGCCGGTTTTAATAGCTAAGATTACTATATCGACG	-0.0407 log2 normalized fluorescence
CCGGCTGGCACGTGGCATTAATAGCTAAGATTACTATATCGACG	0.721 log2 normalized fluorescence
CCGGCTGACACGTGATCTTAATAGCTAAGATTACTATATCGACG	0.744 log2 normalized fluorescence
CCGGCAGAAACGCGGTATTAATAGCTAAGATTACTATATCGACG	0.575 log2 normalized fluorescence
CCGGCTGATGGCGGGTATTAATAGCTAAGATTACTATATCGACG	0.232 log2 normalized fluorescence
CCGGCTGGAACGTGGTATTAATAGCTAAGATTACTATATCGACG	0.66 log2 normalized fluorescence
CCGGCTGAAGGGTGGTATTAATAGCTAAGATTACTATATCGACG	0.18 log2 normalized fluorescence
CCGGCTGATCCCCCGTATTAATAGCTAAGATTACTATATCGACG	0.0512 log2 normalized fluorescence
CCGGCAGTCACATGGTATTAATAGCTAAGATTACTATATCGACG	0.995 log2 normalized fluorescence
CCGGCAGACACGTGTTATTAATAGCTAAGATTACTATATCGACG	0.993 log2 normalized fluorescence
CCGGCTGACCGTAAGTATTAATAGCTAAGATTACTATATCGACG	0.214 log2 normalized fluorescence
CCGGCTAACACGCGGTATTAATAGCTAAGATTACTATATCGACG	0.819 log2 normalized fluorescence
CCGGCTGAACCTCAGTATTAATAGCTAAGATTACTATATCGACG	0.265 log2 normalized fluorescence
CCGGCTGATGGGTTGTATTAATAGCTAAGATTACTATATCGACG	0.152 log2 normalized fluorescence
CCGGCTGAAATGCCGTATTAATAGCTAAGATTACTATATCGACG	0.0989 log2 normalized fluorescence
CCGGCTGACCACATGTATTAATAGCTAAGATTACTATATCGACG	0.581 log2 normalized fluorescence
CCGGCTGAGGCAAGGTATTAATAGCTAAGATTACTATATCGACG	0.281 log2 normalized fluorescence
CCGGCTGACTTCAGGTATTAATAGCTAAGATTACTATATCGACG	0.148 log2 normalized fluorescence
